# Several values for one entry are separate records, joined by “and”; a condition that tells them apart may be missing. Equal values may be shown once. Values without a mark were called inactive. Records with an inconclusive call do not appear. A call without a number means that no potency is given here. Activity calls are given as the source filed them. Unless noted, the call rests on the fitted dose curve; in most records, active means well fitted curve in the direction sought with a large enough effect; inconclusive means small, poorly fitted or top-dose-only effect, or another doubt; inactive means no such curve, though single readings can be large; an effect the other way counts as inactive or inconclusive.
# Key:
# C33A = assay: Primary qHTS to identify gynecologic anti-cancer compounds using libraries of approved drugs and bioactive compounds (AID 1345084); conditions: Gynecologic cancer cell panel viability, ATPlite luminescence, 48 h; series mostly up to 57.5 µM; further: nearly all actives have a fitted effect of over 55% in size; further: potency means the concentration at half of the fitted maximal effect
# Method in brief: (§1)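 Five-point cytotoxicity, 48 h drug exposure at 37 C, 5% CO2, on cells seeded 16 h beforehand. ATP content read by ATPlite luminescence.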
# CAOV3 = assay: as above; conditions: Gynecologic cancer cell panel viability, ATPlite luminescence, 48 h; series mostly up to 57.5 µM
# Method in brief: as §1
# CASKI = assay: as above; conditions: Gynecologic cancer cell panel viability, ATPlite luminescence, 48 h; series mostly up to 57.5 µM
# Method in brief: as §1
# Es-2 = assay: as above; conditions: Gynecologic cancer cell panel viability, ATPlite luminescence, 48 h; series mostly up to 57.5 µM
# Method in brief: as §1
# HeLa = assay: as above; conditions: Gynecologic cancer cell panel viability, ATPlite luminescence, 48 h; series mostly up to 57.5 µM
# Method in brief: as §1
# Hek293T = assay: as above; conditions: Gynecologic cancer cell panel viability, ATPlite luminescence, 48 h, control line for the selectivity index; series mostly up to 57.5 µM
# Method in brief: as §1
# JEG-3 = assay: as above; conditions: Gynecologic cancer cell panel viability, ATPlite luminescence, 48 h; series mostly up to 57.5 µM
# Method in brief: as §1
# OV90 = assay: as above; conditions: Gynecologic cancer cell panel viability, ATPlite luminescence, 48 h; series mostly up to 57.5 µM
# Method in brief: as §1
# PA-1 = assay: as above; conditions: Gynecologic cancer cell panel viability, ATPlite luminescence, 48 h; series mostly up to 57.5 µM
# Method in brief: as §1
# SKOV3 = assay: as above; conditions: Gynecologic cancer cell panel viability, ATPlite luminescence, 48 h; series mostly up to 57.5 µM
# Method in brief: as §1
# Tov-21-G = assay: as above; conditions: Gynecologic cancer cell panel viability, ATPlite luminescence, 48 h; series mostly up to 57.5 µM
# Method in brief: as §1
# Tov112D = assay: as above; conditions: Gynecologic cancer cell panel viability, ATPlite luminescence, 48 h; series mostly up to 57.5 µM
# Method in brief: as §1
# [1] = Drug repurposing screens with cells derived from glioblastoma tumor samples (AID 1345199); conditions: GBM patient neurospheres viability, ATP luminescence, 48 h; further: nearly all actives have a fitted effect of over 40% in size; further: potency means the concentration at half of the fitted maximal effect
# Method in brief: (§2)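 Four patient lines of CD133+ GBM neurospheres were screened at several concentrations; hits were retested in those lines plus three slower-growing GBM lines, using 48-hour treatment and ATP-based viability.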
# astro = assay: as above; conditions: viability, ATP luminescence, 48 h; series mostly up to 45.9 µM
# Method in brief: as §2
# [2] = qHTS assay for small molecule activators of the human pregnane X receptor (PXR) signaling pathway (AID 720659; call rule not given here)
# [3] = biological target: Nuclear receptor subfamily 1 group I member 2 (Rattus norvegicus) (UniProt Q9R1A7); assay: qHTS assay for small molecule activators of the rat pregnane X receptor (rPXR) signaling pathway (AID 651751; call rule not given here); conditions: rPXR reporter cells, luciferase (One-Glo), 24 h
# Chain of Nuclear receptor subfamily 1 group I member 2 (Rattus norvegicus) (Q9R1A7 whole entry, looked up): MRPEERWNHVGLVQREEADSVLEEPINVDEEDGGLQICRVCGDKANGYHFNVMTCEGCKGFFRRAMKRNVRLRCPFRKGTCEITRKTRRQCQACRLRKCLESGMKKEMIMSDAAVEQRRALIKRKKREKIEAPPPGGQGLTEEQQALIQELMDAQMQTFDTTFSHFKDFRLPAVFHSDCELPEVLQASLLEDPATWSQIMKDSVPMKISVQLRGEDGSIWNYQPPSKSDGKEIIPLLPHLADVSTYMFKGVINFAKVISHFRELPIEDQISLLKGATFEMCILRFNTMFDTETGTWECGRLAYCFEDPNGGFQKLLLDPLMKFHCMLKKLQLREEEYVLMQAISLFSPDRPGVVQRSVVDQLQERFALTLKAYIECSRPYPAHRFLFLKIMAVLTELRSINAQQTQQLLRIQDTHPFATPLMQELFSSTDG
# [4] = at 45.9 µM (top of the series), tumour line B
# [5] = at 45.9 µM (top of the series), tumour line D
# [6] = at 46.1 µM (top of the series), tumour line C
# [7] = at 46 µM (top of the series), tumour line A
structure (smiles),measurement,setting,value
CS(=O)(=O)N(Cc1ccco1)CC(O)Cn1c2ccccc2c2ccccc21 (stereo not given),Potency,C33A,inactive
same,Potency,CAOV3,inactive
same,Potency,CASKI,inactive
same,Potency,Es-2,inactive
same,Potency,HeLa,inactive
same,Potency,Hek293T,inactive
same,Potency,JEG-3,inactive
same,Potency,OV90,inactive
same,Potency,PA-1,inactive
same,Potency,SKOV3,inactive
same,Potency,Tov-21-G,inactive
same,Potency,Tov112D,inactive
CC(=O)O[C@]1(C(C)=O)CC[C@H]2[C@@H]3C=C(Cl)C4=CC(=O)[C@@H]5C[C@@H]5[C@]4(C)[C@H]3CC[C@@]21C,Potency,C33A,inactive
same,Potency,CAOV3,inactive
same,Potency,CASKI,inactive
same,Potency,Es-2,inactive
same,Potency,Hek293T,inactive
same,Potency,JEG-3,inactive
same,Potency,OV90,inactive
same,Potency,PA-1,inactive
same,Potency,SKOV3,inactive
same,Potency,Tov-21-G,inactive
same,Potency,Tov112D,inactive
same,"activity, negative = cell killing",[1]; [4],-17.9%
same,"activity, negative = cell killing",[1]; [5],-23%
same,"activity, negative = cell killing",[1]; [6],2.8%
same,Potency,astro,inactive
same,outcome,[2],inactive
O=C(O)Cc1cccc2ccccc12,Potency,C33A,inactive
same,Potency,CASKI,inactive
same,Potency,Es-2,inactive
same,Potency,HeLa,inactive
same,Potency,Hek293T,inactive
same,Potency,JEG-3,inactive
same,Potency,OV90,inactive
same,Potency,PA-1,inactive
same,Potency,SKOV3,inactive
same,Potency,Tov-21-G,inactive
same,Potency,Tov112D,inactive
same,"activity, negative = cell killing",[1]; [4],-11.6%
same,"activity, negative = cell killing",[1]; [5],18.7%
same,"activity, negative = cell killing",[1]; [7],-19.6%
same,"activity, negative = cell killing",[1]; [6],-6.29%
same,"activity, negative = cell killing","[1]; at 91.6 µM (top of the series), tumour line A",-29.8%
same,"activity, negative = cell killing","[1]; at 91.6 µM (top of the series), tumour line B",9.54%
same,"activity, negative = cell killing","[1]; at 91.6 µM (top of the series), tumour line D",-15.1%
same,"activity, negative = cell killing","[1]; at 99.2 µM (top of the series), tumour line C",10.5%
same,Potency,astro,inactive
same,max response,[3],-1.12% and -1.15%
same,outcome,[2],inactive
CC(=O)Oc1cc2c(s1)CCN(C(C(=O)C1CC1)c1ccccc1F)C2 (stereo not given),Potency,C33A,inactive
same,Potency,CASKI,inactive
same,Potency,Es-2,inactive
same,Potency,HeLa,inactive
same,Potency,Hek293T,inactive
same,Potency,JEG-3,inactive
same,Potency,OV90,inactive
same,Potency,PA-1,inactive
same,Potency,SKOV3,inactive
same,Potency,Tov-21-G,inactive
same,Potency,Tov112D,inactive
same,"activity, negative = cell killing",[1]; [4],4.77%
same,"activity, negative = cell killing",[1]; [5],-7.3%
same,"activity, negative = cell killing",[1]; [7],-27.4%
same,Potency,astro,inactive
Clc1ccc(Cn2c(CN3CCCC3)nc3ccccc32)cc1,Potency,C33A,inactive
same,Potency,CASKI,inactive
same,Potency,Es-2,inactive
same,Potency,HeLa,inactive
same,Potency,Hek293T,inactive
same,Potency,JEG-3,inactive
same,Potency,OV90,inactive
same,Potency,PA-1,inactive
same,Potency,SKOV3,inactive
same,Potency,Tov-21-G,inactive
same,Potency,Tov112D,inactive
same,"activity, negative = cell killing","[1]; at 20 µM (top of the series), tumour line C",-7.94%
same,"activity, negative = cell killing","[1]; at 21.2 µM (top of the series), tumour line B",-28.4%
same,Potency,[1]; tumour line A,2.51 µM (active)
same,Potency,astro,inactive
Cc1c(NC(=O)c2ccc(C(C)(C)C)cc2)cccc1-c1cn(C)c(=O)c(Nc2ccc(C(=O)N3CCOCC3)cc2)n1,Potency,C33A,inactive
same,Potency,CASKI,inactive
same,Potency,Es-2,inactive
same,Potency,HeLa,inactive
same,Potency,Hek293T,inactive
same,Potency,JEG-3,inactive
same,Potency,OV90,inactive
same,Potency,PA-1,inactive
same,Potency,SKOV3,inactive
same,Potency,Tov-21-G,inactive
same,Potency,Tov112D,inactive
COc1ccc2c(Oc3ccc(NC(=O)c4c(C)n(CC(C)(C)O)n(-c5ccccc5)c4=O)nc3)ccnc2c1,Potency,C33A,inactive
same,Potency,CASKI,inactive
same,Potency,Es-2,inactive
same,Potency,HeLa,inactive
same,Potency,Hek293T,inactive
same,Potency,JEG-3,inactive
same,Potency,OV90,inactive
same,Potency,PA-1,31.6 µM (active)
same,Potency,Tov112D,inactive

# From PubChem BioAssay (NCATS)
